# Screen size: about 290,000 compounds; about 2,700 (0.93%) were called active. No rule for the calls is given here. What follows is part of a selection rich in actives, with near analogues and random picks from the rest.
# Biological target: Eukaryotic translation initiation factor 4H (Homo sapiens) (UniProt Q15056)
# Experiment: human eIF4H binding inhibitors, primary screen, translation initiation inhibitor project, biochemical, uHTS, fluorescence polarization (AID 2012);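 also: calls also rest on retests at 20 µM and on dose response follow-up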
# Details: eIF4H fluorescence polarization binding assay, stronger effect = higher value
SMILES,inhibition (at 35 µM),"inhibition (confirmation average, at 20 µM)"
O=C(CN1C(=O)c2cccnc2Oc2ccc(Cl)cc21)Nc1ccc(F)cc1,-8.2% (inactive),–
CCOc1ccc(-c2n[nH]c(=S)n2/N=C/c2cc3c(cc2[N+](=O)[O-])OCO3)cc1,86.2% (active),80.4%
CSc1ccc(/C=N/N2CCN(Cc3ccccc3Cl)CC2)cc1,0.6% (inactive),–
Cc1cc(C)cc(OCC(=O)NNC(=O)CCN2C(=O)c3ccccc3C2=O)c1,2.3% (active),87.4%
O=C(c1cccs1)N(C(=O)c1cccs1)c1ccccn1,-8.6% (inactive),–
O=C(/C=C/c1ccco1)Nc1cccc(-c2nc3ccccc3[nH]2)c1,-7.2% (inactive),–
Cn1cccc1C(=O)N1CCc2ccccc2C1,-1.9% (inactive),–
O=C(/C=C/c1ccco1)NC(=S)N1CCCCC1,5.7% (inactive),–
COc1ccc(NS(=O)(=O)c2ccc(N3CCN(CCO)CC3)c([N+](=O)[O-])c2)cc1,-9.3% (inactive),–
O=C(OCc1cc(Cl)ccc1OC(F)F)c1cccnc1,54.6% (active),83.8%
CN1/C(=c2/s/c(=C3/C(=O)N(c4ccccc4)NC3=Nc3ccccc3)n(C)c2=O)C(C)(C)c2ccccc21,75.5% (active),–
O=C(NC(=S)Nc1ccc(S(=O)(=O)N2CCOCC2)cc1)c1ccccc1[N+](=O)[O-],6.8% (inactive),–
O=c1nc(N/N=C/c2ccco2)cn[nH]1,76.3% (active),73.4%
COc1ccc(NC(=O)CCN2C(=O)/C(=C/c3ccc4c(c3)OCO4)SC2=S)cc1,5.7% (inactive),–
Cc1cc(C)nc(N/N=C/c2ccncc2)n1,-8.8% (inactive),–
CCCc1ccc(OCC(O)CN2CCN(CCO)CC2)cc1 (configuration not stated),-2.4% (inactive),–
CC1CN(C(=S)Nc2ccc(S(N)(=O)=O)cc2)CC(C)O1 (configuration not stated),4.3% (inactive),–
Cc1ccccc1CN1CCNC(=O)C1CC(=O)NCCC1=CCCCC1 (configuration not stated),5.3% (inactive),–
CCC1S/C(=N/N=C/c2ccco2)NC1=O (configuration not stated),9.4% (inactive),–
CCOC(=O)c1c(C)[nH]c(C2=NNC(=NC(C)COC)SC2)c1C (configuration not stated),-1.8% (active),93.1%
O=c1c(-c2cccc(Cl)c2)c[nH]n1-c1ccccc1,4.3% (inactive),–
Cn1c(=O)c2ccccc2n(CC(=O)Nc2ccc3c(c2)OCCO3)c1=O,-5.6% (inactive),–
Cc1cc(C(=O)COC(=O)CNC(=O)c2ccc(F)cc2)c(C)n1Cc1ccco1,86.4% (inactive),-10.3%
COc1ccccc1C(=O)N(Cc1ccc(C)o1)C1CCS(=O)(=O)C1 (configuration not stated),-6.1% (inactive),–
COc1ccccc1OCc1ccc(C(=O)N2CCN(C)CC2)o1,0.9% (inactive),–
CCOC(=O)CNC(=O)CSc1nc2cccnc2n1CC,5.8% (inactive),–

# From PubChem BioAssay AID2012 (Sanford-Burnham Center for Chemical Genomics, 2009)
